RORgamma inh: ROR gamma (mouse) transcription inhibition. Potency, µM (highest dose often 53.6 µM), usual class: inhibitors. P51450. Drosophila S2 Gal4-RORgamma UAS-luciferase reporter, 20 h. 310,000 compounds, 5.4% hits; also: nearly all actives have a fitted effect of over 60% in size
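Using a luciferase readout, inhibitors were identified by reduced reporter activity in Drosophila cells coexpressing a copper-inducible Gal4–ROR gamma fusion and UAS-driven Photinus luciferase, incubated 20 hr after 700 uM copper sulfate.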
Gal4-VP16 FLuc: inhibits Gal4-VP16 luciferase reporter, ROR gamma counter-screen; Drosophila S2 Gal4-VP16 UAS-luciferase, luminescence, 20 h; Potency, µM (top dose mostly 53.6 µM), most hits filed as inhibitors; AID 2546; 310,000 compounds, 3.5% hits;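 also: Gal4-VP16 expression switched on by copper sulfate through the metallothionein promoter; nearly all actives have a fitted effect of over 50% in size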
PKM2 activator: increases activity of human pyruvate kinase M2 | purified PKM2, Kinase-Glo ATP luminescence, activation; response scale: 0% is enzyme alone, no compound | 260,000 compounds, 0.34% hits | AID 1631 | Potency, µM (titrated, usually from 57.5 µM), most hits filed as activators | P14618; also: nearly all actives have a fitted effect of over 55% in size
Target sequence (P14618 whole entry, looked up): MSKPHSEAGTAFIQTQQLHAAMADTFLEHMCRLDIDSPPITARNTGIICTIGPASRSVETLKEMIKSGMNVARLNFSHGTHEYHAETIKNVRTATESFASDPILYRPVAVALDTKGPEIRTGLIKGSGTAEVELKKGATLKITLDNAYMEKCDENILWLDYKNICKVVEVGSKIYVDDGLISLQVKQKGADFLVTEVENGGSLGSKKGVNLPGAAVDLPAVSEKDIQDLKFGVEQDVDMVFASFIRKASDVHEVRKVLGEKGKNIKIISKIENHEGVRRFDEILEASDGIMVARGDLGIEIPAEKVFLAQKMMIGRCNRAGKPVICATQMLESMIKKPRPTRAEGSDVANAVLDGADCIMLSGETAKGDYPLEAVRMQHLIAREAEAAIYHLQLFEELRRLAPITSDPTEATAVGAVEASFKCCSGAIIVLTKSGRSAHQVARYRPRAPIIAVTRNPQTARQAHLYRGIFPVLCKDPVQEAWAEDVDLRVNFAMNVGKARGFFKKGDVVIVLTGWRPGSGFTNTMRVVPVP
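Purified hPK-M2 (>95% pure) converted ADP (0.1 mM final) to ATP with 0.5 mM PEP in 50 mM imidazole pH7.2, KCl, MgCl2, Tween 20, BSA; 1 h at room temperature. ATP detected by Kinase-Glo luminescence.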
CtBP-E1A blk: inhibitors of CtBP/E1A interaction. AID 651724. activity change, % (concentration not given with the values). 340,000 compounds, 0.49% hits. AlphaScreen GST-E1A/His-CtBP binding, 1536-well; stronger effect = lower value; in the data active = activity change below about -65%; inconclusive = mostly about -30% to -63%
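GST-E1A and His-tagged CtBP (125 nM each as 5X stock) were preincubated with pin-transferred compound for 2 h at 37 °C in the dark, then glutathione donor and nickel acceptor beads were added for 1 h before AlphaScreen reading.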
Six1-Eya2 blk: blocks human Six1 binding to Eya2 | Q15475+O00167 | AlphaScreen GST-Six1/His-Eya2 binding, biochemical; stronger effect = lower value | activity change, % (test concentration not listed) | 360,000 compounds, 0.56% hits; in the data active = activity change below about -65%; inconclusive = mostly about -30% to -63%
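Six1/Eya2 binding was read as AlphaScreen signal after compounds were pinned into GST-Six1 plus His-tagged Eya2 (5X stock 250/500 nM) in pH 8.0 Tris/NaCl/TCEP buffer, beads added, then incubated 1 h, 37 C, dark.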
A number is an active result; – = inactive; ? = inconclusive; · = no result given; ! = not active in a repeat; [ ] = dose if it differs, or a comment. Most compounds without a hit are left out; they make up all but 5.6% or so of the library. Unless noted, calls follow the shape of the dose curve; as a rule, active = well fitted curve in the direction sought with a large enough effect; inconclusive = small, poorly fitted or top-dose-only effect, or another doubt; inactive = no such curve, though single readings can be large; an effect the other way counts as inactive or inconclusive.

SMILES	RORgamma inh	Gal4-VP16 FLuc	PKM2 activator	CtBP-E1A blk	Six1-Eya2 blk
Cc1nnnn1CC(=O)Nc1cccc([N+](=O)[O-])c1	–	–	–	–	–
Cc1ccccc1Nc1nc(Nc2ccccc2C)nc(SC2=NCCS2)n1	6.3µM	7.1µM	–	–	–
Cc1ccc(C)c(/C=N/n2cc(-c3ccccc3)[nH]c2=S)c1	0.28µM	?	–	–	–
Cc1ccc(/C=C2\SC(=S)N(CCC(=O)NNC(=O)c3ccccc3O)C2=O)cc1	–	–	–	–	–
COc1ccc2[nH]c(CN3CCC(CO)(CCOc4ccccc4)CC3)c(C)c2c1	–	–	–	–	–
CC(Cc1cccs1)NC(=S)Nc1ccccc1 (stereo not drawn)	4.5µM	7.1µM	–	–	–
CC(=O)N1CN(Cc2ccccn2)Cc2c1sc1c2CCCC1	–	–	–	?	-74
N#CC1=C(N)N2C(=C(C#N)C1c1cccc(Br)c1)Nc1ccccc12 (stereo not drawn)	?	12.6µM	–	–	–
COCCCNC(=O)c1ccc2c(=O)n(Cc3ccc4c(c3)OCO4)c(=S)[nH]c2c1	–	?	–	–	–
Cc1ccc(S(=O)(=O)Nc2cc(C(C(=O)OC(C)C)C(=O)C(F)(F)F)c(O)c3ccccc23)c(C)c1 (stereo not drawn)	–	?	–	–	-77
CCCC1SCC(C)(C)NC1=O (stereo not drawn)	·	·	·	–	–
COc1ccc(-c2noc(CCC(=O)NCCc3ccccc3)n2)cc1	–	–	·	–	–
CCCCNS(=O)(=O)c1ccc(NC(=O)C(Sc2ccccc2)c2ccccc2)cc1 (stereo not drawn)	?	?	–	–	–
N#C/C(=C(/O)C(Cl)(Cl)Cl)c1nc2ccccc2[nH]1	?	?	–	·	–
CCc1nc2ccc(C(=O)N(CC)CCN(C)C)cn2c1N(C)Cc1nccs1	·	·	·	–	–
Cc1ccc(NC(=S)Nc2cccc3cnccc23)cc1C	?	3.2µM	–	–	–
CCOC(=O)c1cc2c(=Cc3ccc(N(C)C)cc3)c3ccccc3n2[n+]1C	·	·	·	–	-69
Cc1ccc(Cl)c(OCC(=O)NC2CCN(Cc3ccccc3)CC2)c1	·	·	·	–	–
O=C(NC(=S)NNC(=O)c1ccccc1O)c1ccco1	–	3.55µM	–	–	-90.6
CC1(C)CC(NC(=O)c2ccccn2)CC(C)(C)N1O	–	–	–	·	–
COc1ccc(CCC(=O)Nc2c(-c3ccc(N(C)C)cc3)[nH][nH]c2=O)cc1	·	·	·	?	–
CC(=O)c1cccc(NC(=S)NCc2ccccc2)c1	?	–	–	–	–
Cc1ccc(C(C)(C)C)c(SCC(=O)Nc2nnc(C)s2)c1	7.08µM	–	·	–	–
O=C(COC(=O)Cn1cnc2ccccc21)Nc1cc2c(cc1Cl)C(=O)c1ccccc1C2=O	2.8µM	?	–	·	?
CCOc1ccc(-c2nnc(-c3ccccc3)o2)cc1	10µM	?	–	–	–
SMILES	RORgamma inh	Gal4-VP16 FLuc	PKM2 activator	CtBP-E1A blk	Six1-Eya2 blk
Oc1c(N=Nc2ccc(F)cc2)ccc2ccccc12	–[1.91 µM]	?	–	-76.2	?
Cc1cccc(NC(=O)CN2CCN(C(=O)c3cnn(Cc4ccccc4)c3)CC2)c1C	·	·	·	–	–
CCCCN(c1ccccc1)S(=O)(=O)c1cccc2cccnc12	–	14µM	–	–	–
CC(=O)Nc1nc2c(s1)C(=O)NCCC2	–	–	–	–	–
CC1=C(/C=C/C(C)=C/C=C/C(C)=C/C(=O)Nc2ccc(O)cc2)C(C)(C)CCC1	4.5µM!	5µM!	–	–	–
CSc1cccc(NC(=S)N(CCCN2CCCC2)Cc2cccn2Cc2ccc(Cl)cc2)c1	12.6µM	–	–	–	?
Cc1ccc2[nH]c(C(=O)NN=C3CCCCC3)c(-c3ccccc3)c2c1	5.01µM	10µM	–	–	–
CCN(Cc1ccccc1)c1ccc(N=Nc2nn(C)c(C)c2[N+](=O)[O-])cc1	?	?	–	-68	-70
COc1ccc(S(=O)(=O)N2CCN(C(=O)CCSc3ccccc3)CC2)cc1	·	·	·	–	–
Oc1ccc(Cl)cc1N=Nc1ccccc1	–	–	–[11.5 µM]	·	–
C=CCNC(=S)NN(c1ccccc1)c1ccccc1	2µM	6.31µM	–	–	–
CN1CCN(C(=S)NC(=O)c2ccccc2Cl)CC1	14.1µM	17.8µM	–	–	–
Cc1ccc(C(=O)N2CCN(c3ccc(NC(=S)NC(=O)Cc4ccccc4)cc3)CC2)cc1	5.62µM	8.91µM	–	–	–
